{"source": "PubChem BioAssay (NCATS)", "note": "Records with an inconclusive call do not appear. A call without a number means that no potency is given here. Active and inactive are the calls of the source. The call rests on the fitted dose curve; in most records, active means well fitted inhibition curve with a large enough effect; inconclusive means small, poorly fitted or top-dose-only effect; inactive means no such curve, though single readings can be large or run the other way."}
{"biological_target": "Rap guanine nucleotide exchange factor 4 (Homo sapiens) (UniProt Q8WZA2)", "sequence (Q8WZA2 whole entry, looked up)": "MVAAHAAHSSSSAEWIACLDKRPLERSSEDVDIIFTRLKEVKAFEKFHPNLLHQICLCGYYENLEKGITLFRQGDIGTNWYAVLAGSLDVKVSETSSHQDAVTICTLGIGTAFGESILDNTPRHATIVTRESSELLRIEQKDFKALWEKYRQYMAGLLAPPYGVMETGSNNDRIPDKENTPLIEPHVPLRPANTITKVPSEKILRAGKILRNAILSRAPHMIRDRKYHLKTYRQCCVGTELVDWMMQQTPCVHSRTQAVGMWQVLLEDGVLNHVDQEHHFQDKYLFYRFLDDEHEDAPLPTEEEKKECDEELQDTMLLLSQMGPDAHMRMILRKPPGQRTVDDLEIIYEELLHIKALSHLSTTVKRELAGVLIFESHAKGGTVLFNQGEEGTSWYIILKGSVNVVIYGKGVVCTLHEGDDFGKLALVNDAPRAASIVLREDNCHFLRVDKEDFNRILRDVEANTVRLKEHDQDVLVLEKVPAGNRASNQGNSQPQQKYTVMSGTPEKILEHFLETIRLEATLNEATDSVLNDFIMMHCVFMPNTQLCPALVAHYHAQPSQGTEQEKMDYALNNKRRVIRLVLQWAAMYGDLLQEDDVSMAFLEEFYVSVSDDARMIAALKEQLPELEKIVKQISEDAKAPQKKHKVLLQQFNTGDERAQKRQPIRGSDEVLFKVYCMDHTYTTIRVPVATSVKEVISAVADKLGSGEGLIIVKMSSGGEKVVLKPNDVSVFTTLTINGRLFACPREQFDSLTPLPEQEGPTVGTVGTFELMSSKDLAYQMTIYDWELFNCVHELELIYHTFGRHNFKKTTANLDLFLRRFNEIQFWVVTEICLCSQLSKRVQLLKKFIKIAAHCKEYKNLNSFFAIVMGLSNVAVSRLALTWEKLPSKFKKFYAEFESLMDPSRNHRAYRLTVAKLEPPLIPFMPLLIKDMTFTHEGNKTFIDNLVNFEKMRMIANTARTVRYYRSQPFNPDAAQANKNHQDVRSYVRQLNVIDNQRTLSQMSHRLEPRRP", "test": "Confirmatory qHTS for antagonist of cAMP-regulated guanine nucleotide exchange factor 4 (EPAC2) (AID 1645885); further: nearly all actives have a fitted effect of over 25% in size; further: potency means the concentration at half of the fitted maximal effect", "conditions": "EPAC2 Rap1B-BODIPY-GDP exchange fluorescence, biochemical; series mostly up to 12.7 µM"}
{"smiles": "COc1cc(O)c(C(C)=O)c2c1C=CC(C)(C)O2", "Potency": "inactive"}
{"smiles": "COCCCn1c(=O)/c(=C\\c2ccccc2OC(C)C)s/c1=C(/C#N)C(=O)Nc1ccc(C(=O)O)cc1", "Potency": "inactive"}
{"smiles": "COC(=O)c1ccc2nc(-c3ccc(F)cc3)c(Cc3ccc(C)cc3)n2c1", "Potency": "inactive"}
{"smiles": "Cc1ccc(NC(=O)CN2C(=O)S/C(=C\\c3cccn3-c3cccc(C(=O)O)c3)C2=O)cc1C", "Potency": "0.019 µM (active)"}
{"smiles": "COc1ccc(N2Cc3cccc(C(=O)Nc4ccc(C(C)C)cc4)c3C2=O)cc1", "Potency": "inactive"}
{"smiles": "CN(C)S(=O)(=O)c1ccc(N2CCCC2)c(C(=O)NCC2COc3ccccc3O2)c1", "note": "(stereo not given)", "Potency": "30.1 µM (active)"}
{"smiles": "CCC1=NN2C(=N)/C(=C/c3ccc(OS(=O)(=O)c4ccccc4)cc3)C(=O)N=C2S1", "Potency": "inactive"}
{"smiles": "CCCn1cc(SCC(=O)NCc2ccc3c(c2)OCO3)c2ccccc21", "Potency": "inactive"}
{"smiles": "CCOC(=O)C1CCN(c2c(C(=O)c3ccc(C)cc3)cnc3ccc(F)cc23)CC1", "Potency": "inactive"}
{"smiles": "O=C(CSc1nc2ccc(Cl)cc2[nH]1)N1CCN(C(=O)c2ccco2)CC1", "Potency": "inactive"}
{"smiles": "O=C(CSc1nc(O)cc(=O)n1-c1ccccc1)Nc1nc2ccccc2s1", "Potency": "inactive"}
{"smiles": "CCn1c(=O)c2sccc2n2c(CCCC(=O)N3CCN(c4cc(Cl)ccc4C)CC3)nnc12", "Potency": "inactive"}
{"smiles": "O=C(O)/C=C\\C(=O)Nc1ccccc1C#Cc1ccc(Br)cc1", "Potency": "1.35 µM (active)"}
{"smiles": "COc1cccc(C(=O)Nc2ccc(NC(=O)c3ccco3)c(Cl)c2)c1", "Potency": "inactive"}
{"smiles": "O=C(NC1CCCCC1)C(c1ccc(-c2ccccc2)cc1)n1c(=O)c(-c2ccco2)nc2ccccc21", "note": "(stereo not given)", "Potency": "inactive"}
{"smiles": "CC(C)N(Cc1ccccc1)C(=O)c1nc(-c2ccc(Cl)cc2)n2c1CCCCC2", "outcome": "inactive [at 12.7 µM]"}
{"smiles": "COc1cccc(/C=C2\\SC(=S)NC2=O)c1OS(=O)(=O)c1ccc(NC(C)=O)cc1", "Potency": "inactive"}
{"smiles": "CC[C@@H]1CC=C[C@H]2[C@H]1C(=O)N(Cc1ccccc1)[C@H]2c1ccc(OC)c(Cl)c1", "Potency": "inactive"}
{"smiles": "CN(C)c1ccc(-c2[nH][nH]c(=O)c2NC(=O)c2ccccn2)cc1", "Potency": "inactive"}
{"smiles": "Cc1cc(CSc2ccc(Cl)cc2)ccc1N", "Potency": "inactive"}
{"smiles": "O=C(/C=C/c1ccccc1Cl)c1ccc(O)cc1", "Potency": "inactive"}
{"smiles": "CCOC(=O)C1=C(C)NC(C)=C(C(=O)OCC)C1c1cccc([N+](=O)[O-])c1", "Potency": "inactive"}
{"smiles": "CCc1nc2c(OCc3ccc(C(F)(F)F)cc3)cccn2c1N(C)C(=O)c1ccc(C)cc1", "Potency": "inactive"}
{"smiles": "CCCS(=O)(=O)c1c(S(=O)(=O)CCC)c2cnccn2c1C(=O)c1ccc(CC)cc1", "Potency": "inactive"}
{"smiles": "Cc1cccc(S(=O)(=O)Nc2ccc(S(=O)(=O)Nc3nccs3)cc2)c1", "Potency": "75.7 µM (active)"}
{"smiles": "C[C@@]12C(=O)Nc3cc(F)ccc3C(=O)N1[C@H]1c3cc(Br)ccc3OC[C@@H]1[C@@H]2c1ccccc1", "Potency": "inactive"}
{"smiles": "CC1OC(CC(=O)O)CC2=C1C(=O)c1c(O)cccc1C2=O", "note": "(stereo not given)", "Potency": "inactive"}
{"smiles": "CS/C(=C\\C(=O)c1ccco1)Nc1ccccc1Cl", "Potency": "inactive"}
{"smiles": "O=C(CCCn1c(SCC(=O)c2ccc(O)c(O)c2)nc2ccccc2c1=O)NCC1CCCO1", "note": "(stereo not given)", "Potency": "inactive"}
{"smiles": "COc1ccccc1-c1oc2ccccc2c1C#CC(C)(C)O", "Potency": "inactive"}
{"smiles": "O=C(N/N=C/c1c(O)ccc2ccccc12)c1[nH]ncc1Br", "Potency": "inactive"}
{"smiles": "Cc1ccc(-c2nn(-c3ccccc3)cc2C=C2SC(=S)N(CCS(=O)(=O)O)C2=O)cc1", "Potency": "inactive"}
{"smiles": "COc1cc(NC(=O)c2cc3nc(-c4ccccc4)cc(-c4ccccc4)n3n2)cc(OC)c1OC", "Potency": "inactive"}
{"smiles": "Cc1ccccc1C(=O)Nc1sc2c(c1C(=O)N1CCCCC1)CCC(C)C2", "note": "(stereo not given)", "Potency": "inactive"}
{"smiles": "CC1=C(C(=O)Nc2ccccc2)C(c2ccc(Cl)cc2)n2c(s/c(=C/c3cccc(OCC(=O)O)c3)c2=O)=N1", "note": "(stereo not given)", "Potency": "inactive"}
{"smiles": "COc1ccc2c(c1)Cc1sc(NC(=O)c3ccccc3C)nc1-2", "Potency": "inactive"}
{"smiles": "COc1cccc(C(=O)Nc2nnc(-c3ccccc3)s2)c1OC", "Potency": "inactive"}
{"smiles": "O=C(N/N=C/c1ccc(O)c(O)c1)c1ccc(CSc2cccc3cccnc23)cc1", "Potency": "inactive"}
{"smiles": "COc1ccc(N(CC(=O)NC2CCCCCCC2)S(=O)(=O)c2c(C)nn(C)c2C)cc1", "Potency": "inactive"}
{"smiles": "CC(NS(=O)(=O)OCC(Cl)(Cl)Cl)c1ccc(Br)cc1", "note": "(stereo not given)", "Potency": "inactive"}
{"biological_target": "Rap guanine nucleotide exchange factor 3 (Homo sapiens) (UniProt O95398)", "sequence (O95398 whole entry, looked up)": "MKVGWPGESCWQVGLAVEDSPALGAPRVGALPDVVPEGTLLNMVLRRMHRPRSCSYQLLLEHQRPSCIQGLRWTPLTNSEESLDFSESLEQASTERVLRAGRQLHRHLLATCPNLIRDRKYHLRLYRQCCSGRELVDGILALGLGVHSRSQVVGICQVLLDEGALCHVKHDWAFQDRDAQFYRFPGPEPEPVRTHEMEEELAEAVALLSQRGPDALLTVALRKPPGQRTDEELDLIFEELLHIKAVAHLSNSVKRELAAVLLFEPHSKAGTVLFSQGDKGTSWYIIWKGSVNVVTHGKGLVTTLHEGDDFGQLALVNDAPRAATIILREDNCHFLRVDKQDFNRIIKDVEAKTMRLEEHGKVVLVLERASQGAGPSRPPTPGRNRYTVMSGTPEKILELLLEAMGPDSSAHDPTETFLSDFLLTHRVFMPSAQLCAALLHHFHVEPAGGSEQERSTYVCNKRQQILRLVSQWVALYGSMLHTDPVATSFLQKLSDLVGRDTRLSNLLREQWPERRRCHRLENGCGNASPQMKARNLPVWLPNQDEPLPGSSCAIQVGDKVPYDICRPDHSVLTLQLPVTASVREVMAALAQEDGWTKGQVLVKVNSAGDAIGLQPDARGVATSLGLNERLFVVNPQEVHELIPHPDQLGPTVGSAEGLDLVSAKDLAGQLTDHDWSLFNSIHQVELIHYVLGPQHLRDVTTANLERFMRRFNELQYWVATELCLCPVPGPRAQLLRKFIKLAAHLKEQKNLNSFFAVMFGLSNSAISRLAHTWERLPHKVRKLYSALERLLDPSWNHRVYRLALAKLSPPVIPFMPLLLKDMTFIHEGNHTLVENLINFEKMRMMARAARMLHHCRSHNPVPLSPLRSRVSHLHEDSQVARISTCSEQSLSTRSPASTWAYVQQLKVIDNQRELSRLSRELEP", "test": "Counterscreen qHTS for antagonist of cAMP-regulated guanine nucleotide exchange factor 3 (EPAC1) (AID 1645888);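 further: fluorescence loss as bound BODIPY-GDP is released from Rap1B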", "conditions": "Rap1B-BODIPY-GDP nucleotide exchange, fluorescence; series mostly up to 154 µM", "summary_of_the_method": "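Measured: fluorescence of BODIPY-GDP bound to Rap1B, which falls as exchange proceeds. Conditions include 50 uM competing GDP, 5 and 30 min reads, and a later cAMP challenge for antagonist detection.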"}
{"smiles": "COc1cc(O)c(C(C)=O)c2c1C=CC(C)(C)O2", "Potency": "inactive"}
{"smiles": "COCCCn1c(=O)/c(=C\\c2ccccc2OC(C)C)s/c1=C(/C#N)C(=O)Nc1ccc(C(=O)O)cc1", "activity change, negative = inhibition": "38.7% [at 30.8 µM] (inactive)"}
{"smiles": "COC(=O)c1ccc2nc(-c3ccc(F)cc3)c(Cc3ccc(C)cc3)n2c1", "activity change, negative = inhibition": "-2.87% [at 30.8 µM] (inactive)"}
{"smiles": "Cc1ccc(NC(=O)CN2C(=O)S/C(=C\\c3cccn3-c3cccc(C(=O)O)c3)C2=O)cc1C", "activity change, negative = inhibition": "-10.4% [at 30.8 µM] (inactive)"}
{"smiles": "COc1ccc(N2Cc3cccc(C(=O)Nc4ccc(C(C)C)cc4)c3C2=O)cc1", "Potency": "inactive"}
{"smiles": "CN(C)S(=O)(=O)c1ccc(N2CCCC2)c(C(=O)NCC2COc3ccccc3O2)c1", "note": "(stereo not given)", "Potency": "inactive"}
{"smiles": "CCC1=NN2C(=N)/C(=C/c3ccc(OS(=O)(=O)c4ccccc4)cc3)C(=O)N=C2S1", "Potency": "inactive"}
{"smiles": "CCCn1cc(SCC(=O)NCc2ccc3c(c2)OCO3)c2ccccc21", "activity change, negative = inhibition": "-3.41% [at 30.8 µM] (inactive)"}
{"smiles": "CCOC(=O)C1CCN(c2c(C(=O)c3ccc(C)cc3)cnc3ccc(F)cc23)CC1", "Potency": "inactive"}
{"smiles": "O=C(CSc1nc2ccc(Cl)cc2[nH]1)N1CCN(C(=O)c2ccco2)CC1", "Potency": "inactive"}
{"smiles": "O=C(CSc1nc(O)cc(=O)n1-c1ccccc1)Nc1nc2ccccc2s1", "Potency": "inactive"}
{"smiles": "CCn1c(=O)c2sccc2n2c(CCCC(=O)N3CCN(c4cc(Cl)ccc4C)CC3)nnc12", "Potency": "inactive"}
{"smiles": "O=C(O)/C=C\\C(=O)Nc1ccccc1C#Cc1ccc(Br)cc1", "Potency": "inactive"}
{"smiles": "COc1cccc(C(=O)Nc2ccc(NC(=O)c3ccco3)c(Cl)c2)c1", "activity change, negative = inhibition": "-46.5% [at 30.8 µM] (inactive)"}
{"smiles": "O=C(NC1CCCCC1)C(c1ccc(-c2ccccc2)cc1)n1c(=O)c(-c2ccco2)nc2ccccc21", "note": "(stereo not given)", "Potency": "inactive"}
{"smiles": "CC(C)N(Cc1ccccc1)C(=O)c1nc(-c2ccc(Cl)cc2)n2c1CCCCC2", "Potency": "inactive"}
{"smiles": "COc1cccc(/C=C2\\SC(=S)NC2=O)c1OS(=O)(=O)c1ccc(NC(C)=O)cc1", "activity change, negative = inhibition": "-18.9% [at 30.8 µM] (inactive)"}
{"smiles": "CC[C@@H]1CC=C[C@H]2[C@H]1C(=O)N(Cc1ccccc1)[C@H]2c1ccc(OC)c(Cl)c1", "Potency": "inactive"}
{"smiles": "CN(C)c1ccc(-c2[nH][nH]c(=O)c2NC(=O)c2ccccn2)cc1", "Potency": "inactive"}
{"smiles": "Cc1cc(CSc2ccc(Cl)cc2)ccc1N", "Potency": "inactive"}
{"smiles": "O=C(/C=C/c1ccccc1Cl)c1ccc(O)cc1", "activity change, negative = inhibition": "8.95% [at 30.8 µM] (inactive)"}
{"smiles": "CCOC(=O)C1=C(C)NC(C)=C(C(=O)OCC)C1c1cccc([N+](=O)[O-])c1", "activity change, negative = inhibition": "3.16% [at 30.8 µM] (inactive)"}
{"smiles": "CCc1nc2c(OCc3ccc(C(F)(F)F)cc3)cccn2c1N(C)C(=O)c1ccc(C)cc1", "Potency": "inactive"}
{"smiles": "CCCS(=O)(=O)c1c(S(=O)(=O)CCC)c2cnccn2c1C(=O)c1ccc(CC)cc1", "activity change, negative = inhibition": "-2.89% [at 30.8 µM] (inactive)"}
{"smiles": "Cc1cccc(S(=O)(=O)Nc2ccc(S(=O)(=O)Nc3nccs3)cc2)c1", "Potency": "inactive"}
{"smiles": "C[C@@]12C(=O)Nc3cc(F)ccc3C(=O)N1[C@H]1c3cc(Br)ccc3OC[C@@H]1[C@@H]2c1ccccc1", "Potency": "inactive"}
{"smiles": "CC1OC(CC(=O)O)CC2=C1C(=O)c1c(O)cccc1C2=O", "note": "(stereo not given)", "Potency": "inactive"}
{"smiles": "CS/C(=C\\C(=O)c1ccco1)Nc1ccccc1Cl", "Potency": "inactive"}
{"smiles": "O=C(CCCn1c(SCC(=O)c2ccc(O)c(O)c2)nc2ccccc2c1=O)NCC1CCCO1", "note": "(stereo not given)", "Potency": "inactive"}
{"smiles": "COc1ccccc1-c1oc2ccccc2c1C#CC(C)(C)O", "Potency": "inactive"}
{"smiles": "O=C(N/N=C/c1c(O)ccc2ccccc12)c1[nH]ncc1Br", "Potency": "inactive"}
{"smiles": "Cc1ccc(-c2nn(-c3ccccc3)cc2C=C2SC(=S)N(CCS(=O)(=O)O)C2=O)cc1", "activity change, negative = inhibition": "-16.5% [at 30.8 µM] (inactive)"}
{"smiles": "COc1cc(NC(=O)c2cc3nc(-c4ccccc4)cc(-c4ccccc4)n3n2)cc(OC)c1OC", "Potency": "inactive"}
{"smiles": "Cc1ccccc1C(=O)Nc1sc2c(c1C(=O)N1CCCCC1)CCC(C)C2", "note": "(stereo not given)", "Potency": "inactive"}
{"smiles": "CC1=C(C(=O)Nc2ccccc2)C(c2ccc(Cl)cc2)n2c(s/c(=C/c3cccc(OCC(=O)O)c3)c2=O)=N1", "note": "(stereo not given)", "activity change, negative = inhibition": "-3.62% [at 30.8 µM] (inactive)"}
{"smiles": "COc1ccc2c(c1)Cc1sc(NC(=O)c3ccccc3C)nc1-2", "Potency": "inactive"}
{"smiles": "COc1cccc(C(=O)Nc2nnc(-c3ccccc3)s2)c1OC", "Potency": "inactive"}
{"smiles": "O=C(N/N=C/c1ccc(O)c(O)c1)c1ccc(CSc2cccc3cccnc23)cc1", "activity change, negative = inhibition": "41.8% [at 30.8 µM] (inactive)"}
{"smiles": "COc1ccc(N(CC(=O)NC2CCCCCCC2)S(=O)(=O)c2c(C)nn(C)c2C)cc1", "Potency": "inactive"}
{"smiles": "CC(NS(=O)(=O)OCC(Cl)(Cl)Cl)c1ccc(Br)cc1", "note": "(stereo not given)", "Potency": "inactive"}
